The full data set covers some 7,900 targets. This sample favours those with a hit. About 0.6% of all pairs of compound and target were hits. A number with no mark means an inactive call.
Experiments:
Assay in all cases: log2 fold change, soluble protein after heating vs DMSO (PISA); higher = thermal stabilisation; K562 cells, 10 uM, 30 min; active = over 0.2 and 3.5 SD of the protein, either way, in both replicates (recomputed)
[1] = compound: CC[C@@H]1C(=O)N(C)c2cnc(Nc3ccc(C(=O)NC4CCN(C)CC4)cc3OC)nc2N1C1CCCC1
Summary of the method: (§1)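 For each measurement, 10 μM compound was applied for 30 min to K562 cells at 2×10^6 cells/mL. Aliquots were heated for 3 min across 48°C-58°C, pooled, and extracted in PBS with 0.5% NP-40 at 4°C; the supernatant after 21,000xg for 90 min was soluble protein. This was quantified by TMTpro 16plex LC-MS/MS with channel sums equalised, and thermal stability was reported relative to control samples from duplicates, on a log2 fold-change scale.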

volasertib = compound: CC[C@@H]1C(=O)N(C)c2cnc(Nc3ccc(C(=O)N[C@H]4CC[C@H](N5CCN(CC6CC6)CC5)CC4)cc3OC)nc2N1C(C)C [volasertib]
Summary of the method: as §1

[2] = compound: CC[C@H](C)N1C=C(C2=C(C=C(C=C21)C3=CN=C(C=C3)N4CCNCC4)C(=O)NCC5=C(C=C(NC5=O)C)C)C
Summary of the method: as §1

epoxomicin = compound: CC[C@H](C)[C@@H](C(=O)N[C@@H]([C@@H](C)O)C(=O)N[C@@H](CC(C)C)C(=O)[C@]1(CO1)C)NC(=O)[C@H]([C@@H](C)CC)N(C)C(=O)C [epoxomicin]
Summary of the method: as §1

[3] = compound: CCn1c(C(=O)N(C2CC2)C2CC2)cc2c3c(ncn3C)c(Nc3cc(C)n(C)n3)nc21
Summary of the method: as §1

[4] = compound: CCn1cc(-c2ccnc3[nH]c(-c4cccc(CN(C)C)c4)cc23)c(-c2ccc(NC(=O)N(C)C)cc2)n1
Summary of the method: as §1

[5] = compound: CN(C)CC(=O)Nc1ccc2[nH]c(=O)c3ccccc3c2c1
Summary of the method: as §1

rosiglitazone = compound: CN(CCOC1=CC=C(C=C1)C[C@H]2C(=O)NC(=O)S2)C3=CC=CC=N3 (racemic) [rosiglitazone]
Summary of the method: as §1

[6] = compound: CN1C2=C(C3=C1C(=O)N(N=C3)CC4=CC(=CC=C4)N)SC(=C2)S(=O)C
Summary of the method: as §1

[7] = compound: CN1CCC(CNc2ccc3ncc(-c4cccc(OC(F)(F)F)c4)n3n2)CC1
Summary of the method: as §1

saracatinib = compound: CN1CCN(CCOc2cc(OC3CCOCC3)c3c(Nc4c(Cl)ccc5c4OCO5)ncnc3c2)CC1 [saracatinib]
Summary of the method: as §1

sotrastaurin = compound: CN1CCN(c2nc(C3=C(c4c[nH]c5ccccc45)C(=O)NC3=O)c3ccccc3n2)CC1 [sotrastaurin]
Summary of the method: as §1

alvocidib = compound: CN1CC[C@H](c2c(O)cc(O)c3c(=O)cc(-c4ccccc4Cl)oc23)[C@H](O)C1 [alvocidib]
Summary of the method: as §1

Tubastatin A = compound: CN1CCc2c(c3ccccc3n2Cc2ccc(C(=O)NO)cc2)C1 [Tubastatin A]
Summary of the method: as §1

[8] = compound: CNC(=O)C1=CC=CC=C1NC2=NC(=NC=C2Cl)NC3=C(C=C(C=C3)N4CCOCC4)OC
Summary of the method: as §1

defactinib = compound: CNC(=O)c1ccc(Nc2ncc(C(F)(F)F)c(NCc3nccnc3N(C)S(C)(=O)=O)n2)cc1 [defactinib]
Summary of the method: as §1

rucaparib = compound: CNCc1ccc(-c2[nH]c3cc(F)cc4c3c2CCNC4=O)cc1 [rucaparib]
Summary of the method: as §1

[9] = compound: CNc1nc(-c2ccc3c(N)n[nH]c3c2)cc(N2C[C@@H](C(=O)NC3CCCCC3)CC[C@H]2C)n1
Summary of the method: as §1

encorafenib = compound: COC(=O)N[C@@H](C)CNc1nccc(-c2cn(C(C)C)nc2-c2cc(Cl)cc(NS(C)(=O)=O)c2F)n1 [encorafenib]
Summary of the method: as §1

[10] = compound: COC(=O)[C@H](CCSC)NC(=O)C1=C(C=C(C=C1)NC[C@H](CS)N)C2=CC=CC=C2
Summary of the method: as §1

UniProt P17568, sequence (P17568 whole entry, looked up): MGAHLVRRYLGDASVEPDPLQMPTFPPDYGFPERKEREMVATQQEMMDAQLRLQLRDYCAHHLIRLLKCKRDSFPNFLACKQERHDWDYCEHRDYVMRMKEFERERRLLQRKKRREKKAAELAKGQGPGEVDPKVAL
UniProt Q9Y2X3, sequence (Q9Y2X3 whole entry, looked up): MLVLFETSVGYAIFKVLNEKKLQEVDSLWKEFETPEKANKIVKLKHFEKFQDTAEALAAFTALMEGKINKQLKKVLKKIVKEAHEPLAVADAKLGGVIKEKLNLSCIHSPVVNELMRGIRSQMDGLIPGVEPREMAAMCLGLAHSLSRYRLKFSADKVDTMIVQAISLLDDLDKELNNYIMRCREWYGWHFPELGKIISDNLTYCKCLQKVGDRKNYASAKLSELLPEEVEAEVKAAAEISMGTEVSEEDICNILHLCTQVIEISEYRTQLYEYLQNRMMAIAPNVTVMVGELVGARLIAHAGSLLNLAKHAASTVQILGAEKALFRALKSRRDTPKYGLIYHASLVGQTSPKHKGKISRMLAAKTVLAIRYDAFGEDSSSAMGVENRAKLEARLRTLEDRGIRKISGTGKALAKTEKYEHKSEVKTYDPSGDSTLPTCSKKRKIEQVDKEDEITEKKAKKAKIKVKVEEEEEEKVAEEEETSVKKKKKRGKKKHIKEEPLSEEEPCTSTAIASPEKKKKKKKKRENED
UniProt Q16621, sequence (Q16621 whole entry, looked up): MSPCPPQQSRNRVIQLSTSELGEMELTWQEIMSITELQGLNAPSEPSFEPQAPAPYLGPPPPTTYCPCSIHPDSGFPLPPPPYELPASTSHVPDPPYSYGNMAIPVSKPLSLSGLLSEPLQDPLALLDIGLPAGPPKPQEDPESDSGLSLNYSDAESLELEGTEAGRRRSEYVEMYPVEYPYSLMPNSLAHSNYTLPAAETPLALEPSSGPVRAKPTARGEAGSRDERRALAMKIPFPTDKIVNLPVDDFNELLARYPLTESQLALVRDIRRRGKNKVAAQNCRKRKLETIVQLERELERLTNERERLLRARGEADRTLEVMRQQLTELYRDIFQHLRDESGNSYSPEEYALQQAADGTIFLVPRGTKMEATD
UniProt O15118, sequence (O15118 whole entry, looked up): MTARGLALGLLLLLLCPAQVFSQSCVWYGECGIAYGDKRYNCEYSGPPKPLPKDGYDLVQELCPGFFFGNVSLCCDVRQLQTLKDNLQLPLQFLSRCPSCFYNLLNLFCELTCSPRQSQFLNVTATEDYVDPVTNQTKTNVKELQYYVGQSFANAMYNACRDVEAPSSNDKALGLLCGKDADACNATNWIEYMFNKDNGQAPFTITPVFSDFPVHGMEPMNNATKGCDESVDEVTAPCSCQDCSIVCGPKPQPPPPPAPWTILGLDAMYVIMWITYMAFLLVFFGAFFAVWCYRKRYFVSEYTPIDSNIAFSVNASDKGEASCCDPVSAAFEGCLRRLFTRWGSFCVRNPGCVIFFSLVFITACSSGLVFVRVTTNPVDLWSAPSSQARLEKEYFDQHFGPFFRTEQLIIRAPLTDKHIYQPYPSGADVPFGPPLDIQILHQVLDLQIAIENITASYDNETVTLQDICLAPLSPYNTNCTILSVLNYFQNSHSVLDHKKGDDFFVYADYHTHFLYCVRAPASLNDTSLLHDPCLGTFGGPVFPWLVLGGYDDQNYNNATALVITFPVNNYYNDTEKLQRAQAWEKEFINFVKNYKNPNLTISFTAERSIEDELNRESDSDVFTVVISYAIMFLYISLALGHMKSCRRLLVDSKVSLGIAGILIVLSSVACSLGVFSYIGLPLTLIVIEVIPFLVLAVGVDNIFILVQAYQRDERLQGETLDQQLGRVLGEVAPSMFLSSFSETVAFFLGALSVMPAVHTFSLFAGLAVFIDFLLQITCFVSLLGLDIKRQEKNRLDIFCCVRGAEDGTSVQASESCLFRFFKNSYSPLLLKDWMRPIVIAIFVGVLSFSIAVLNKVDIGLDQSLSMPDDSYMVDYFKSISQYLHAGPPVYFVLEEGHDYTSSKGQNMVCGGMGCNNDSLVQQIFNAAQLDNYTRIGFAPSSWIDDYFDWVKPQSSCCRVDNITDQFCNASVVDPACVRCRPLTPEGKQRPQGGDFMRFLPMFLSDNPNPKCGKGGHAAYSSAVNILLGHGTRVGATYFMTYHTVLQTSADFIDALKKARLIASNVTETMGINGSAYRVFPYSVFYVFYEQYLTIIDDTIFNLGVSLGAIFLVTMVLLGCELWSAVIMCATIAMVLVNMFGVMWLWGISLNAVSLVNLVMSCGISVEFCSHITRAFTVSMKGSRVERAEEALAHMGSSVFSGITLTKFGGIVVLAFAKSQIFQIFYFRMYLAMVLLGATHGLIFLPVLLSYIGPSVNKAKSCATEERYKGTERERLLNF
UniProt O75376, sequence (O75376 whole entry, looked up): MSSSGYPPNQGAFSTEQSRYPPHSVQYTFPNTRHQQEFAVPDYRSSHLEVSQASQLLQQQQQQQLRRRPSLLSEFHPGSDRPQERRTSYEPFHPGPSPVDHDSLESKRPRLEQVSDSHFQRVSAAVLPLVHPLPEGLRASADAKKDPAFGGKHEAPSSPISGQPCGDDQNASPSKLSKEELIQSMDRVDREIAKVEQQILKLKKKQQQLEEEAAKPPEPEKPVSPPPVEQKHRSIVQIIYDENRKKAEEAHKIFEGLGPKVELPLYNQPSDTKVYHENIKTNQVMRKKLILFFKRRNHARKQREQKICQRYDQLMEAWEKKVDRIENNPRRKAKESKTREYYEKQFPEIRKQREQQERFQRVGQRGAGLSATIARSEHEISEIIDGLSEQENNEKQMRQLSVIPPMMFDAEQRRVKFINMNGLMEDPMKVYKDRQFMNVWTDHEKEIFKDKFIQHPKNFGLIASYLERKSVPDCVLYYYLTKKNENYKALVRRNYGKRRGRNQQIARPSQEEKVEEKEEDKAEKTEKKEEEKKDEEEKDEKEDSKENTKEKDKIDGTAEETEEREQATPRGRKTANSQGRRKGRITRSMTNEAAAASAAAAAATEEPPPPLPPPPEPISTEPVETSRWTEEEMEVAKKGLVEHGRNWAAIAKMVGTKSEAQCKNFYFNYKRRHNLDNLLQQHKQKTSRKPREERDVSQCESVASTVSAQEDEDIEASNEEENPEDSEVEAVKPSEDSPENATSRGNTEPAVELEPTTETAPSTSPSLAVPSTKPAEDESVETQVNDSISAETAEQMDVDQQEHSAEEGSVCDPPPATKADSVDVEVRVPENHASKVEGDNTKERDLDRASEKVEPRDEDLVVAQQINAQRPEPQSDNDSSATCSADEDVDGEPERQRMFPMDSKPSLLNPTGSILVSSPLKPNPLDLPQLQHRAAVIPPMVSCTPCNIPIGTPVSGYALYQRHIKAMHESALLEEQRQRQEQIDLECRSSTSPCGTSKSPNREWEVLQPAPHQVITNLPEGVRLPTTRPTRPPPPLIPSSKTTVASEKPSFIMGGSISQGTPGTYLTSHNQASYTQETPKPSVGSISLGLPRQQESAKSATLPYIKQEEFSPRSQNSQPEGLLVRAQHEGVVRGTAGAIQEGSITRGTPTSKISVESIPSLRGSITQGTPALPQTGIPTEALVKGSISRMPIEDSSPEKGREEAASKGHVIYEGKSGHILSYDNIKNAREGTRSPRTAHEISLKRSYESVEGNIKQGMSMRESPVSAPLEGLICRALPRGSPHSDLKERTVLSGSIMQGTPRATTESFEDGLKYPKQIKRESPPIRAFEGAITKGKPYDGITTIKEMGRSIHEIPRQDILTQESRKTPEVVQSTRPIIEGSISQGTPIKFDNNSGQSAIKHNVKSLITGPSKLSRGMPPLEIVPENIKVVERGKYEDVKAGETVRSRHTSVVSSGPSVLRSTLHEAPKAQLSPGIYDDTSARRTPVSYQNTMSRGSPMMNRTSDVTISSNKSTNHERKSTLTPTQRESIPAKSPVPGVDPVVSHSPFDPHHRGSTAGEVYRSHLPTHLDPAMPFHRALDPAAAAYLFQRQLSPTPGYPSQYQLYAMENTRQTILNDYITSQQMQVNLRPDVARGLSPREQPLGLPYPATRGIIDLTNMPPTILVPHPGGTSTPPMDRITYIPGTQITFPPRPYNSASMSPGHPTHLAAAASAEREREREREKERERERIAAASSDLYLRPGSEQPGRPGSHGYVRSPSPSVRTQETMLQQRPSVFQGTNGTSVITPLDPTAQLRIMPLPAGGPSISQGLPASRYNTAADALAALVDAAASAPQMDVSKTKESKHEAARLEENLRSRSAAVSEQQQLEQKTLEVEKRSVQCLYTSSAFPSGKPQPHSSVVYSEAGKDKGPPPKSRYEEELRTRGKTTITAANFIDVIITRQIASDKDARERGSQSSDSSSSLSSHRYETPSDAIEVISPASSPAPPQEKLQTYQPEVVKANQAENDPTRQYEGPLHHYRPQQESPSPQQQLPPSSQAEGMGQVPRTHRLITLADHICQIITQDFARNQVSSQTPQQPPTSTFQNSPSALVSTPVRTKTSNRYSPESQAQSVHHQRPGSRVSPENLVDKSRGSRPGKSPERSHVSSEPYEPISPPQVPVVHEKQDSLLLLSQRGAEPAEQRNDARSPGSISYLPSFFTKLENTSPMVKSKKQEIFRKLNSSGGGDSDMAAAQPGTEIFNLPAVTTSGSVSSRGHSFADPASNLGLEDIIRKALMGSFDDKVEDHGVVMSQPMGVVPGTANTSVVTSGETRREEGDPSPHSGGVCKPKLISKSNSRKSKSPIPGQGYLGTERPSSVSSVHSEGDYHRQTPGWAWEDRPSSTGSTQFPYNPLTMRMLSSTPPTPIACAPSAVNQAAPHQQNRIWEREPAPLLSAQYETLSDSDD

| Target | log2 fold change [1] | log2 fold change (volasertib) | log2 fold change [2] | log2 fold change (epoxomicin) | log2 fold change [3] | log2 fold change [4] | log2 fold change [5] | log2 fold change (rosiglitazone) | log2 fold change [6] | log2 fold change [7] | log2 fold change (saracatinib) | log2 fold change (sotrastaurin) | log2 fold change (alvocidib) | log2 fold change (Tubastatin A) | log2 fold change [8] | log2 fold change (defactinib) | log2 fold change (rucaparib) | log2 fold change [9] | log2 fold change (encorafenib) | log2 fold change [10] |
| --- | --- | --- | --- | --- | --- | --- | --- | --- | --- | --- | --- | --- | --- | --- | --- | --- | --- | --- | --- | --- |
| NPC1 (UniProt O15118) | -0.016 | -0.072 | -0.031 | -0.02 | 0.009 | 0.005 | -0.029 | -0.018 | 0.004 | 0.012 | 0.077 | 0.007 | 0.041 | -0.045 | 0.02 | 0.01 | -0.147 | -0.049 | -0.012 | -0.006 |
| NFE2 (UniProt Q16621) | -0.136 | -0.227 | 0.018 | 0.173 | 0.012 | 0.084 | 0.273 | 0 | -0.015 | -0.145 | 0.011 | -0.096 | -0.182 | 0.093 | -0.025 | -0.037 | -0.075 | -0.065 | 0.018 | -0.06 |
| NDUFB7 (UniProt P17568) | -0.053 | -0.004 | -0.072 | -0.066 | -0.129 | -0.099 | -0.036 | 0.058 | -0.058 | 0.094 | 0.046 | -0.014 | -0.016 | 0.016 | 0.021 | -0.015 | -0.021 | -0.011 | -0.032 | 0.029 |
| NCOR1 (UniProt O75376) | -0.034 | -0.021 | 0.142 | 0.07 | -0.066 | 0.046 | 0.048 | 0.044 | 0.033 | -0.045 | 0.074 | -0.094 | -0.179 | -0.009 | -0.041 | -0.113 | 0.012 | -0.02 | 0 | 0.007 |
| NOP58 (UniProt Q9Y2X3) | 0.095 | -0.066 | 0.057 | -0.263 | 0.005 | 0.192 | 0.052 | -0.052 | 0.234 | 0.2 | -0.044 | -0.008 | 0.075 | 0.014 | -0.058 | -0.004 | 0.304 | -0.01 | 0.106 | -0.076 |
| MRPL50 (UniProt Q8N5N7) | 0.026 | -0.029 | -0.063 | 0.094 | -0.005 | -0.044 | 0.037 | -0.015 | -0.043 | 0.308 | 0.148 | -0.048 | 0.066 | 0.133 | -0.011 | 0.04 | 0.063 | -0.065 | -0.01 | 0.061 |
| MTOR (UniProt P42345) | -0.131 | -0.305 (active) | 0.04 | -0.021 | -0.05 | -0.073 | 0.036 | 0.058 | 0.017 | -0.286 (active) | -0.076 | 0.088 | -0.101 | 0.002 | -0.005 | -0.09 | 0 | -0.009 | 0.041 | -0.02 |
| MRPS33 (UniProt Q9Y291) | 0.016 | 0.025 | 0.057 | -0.012 | 0 | -0.011 | -0.01 | -0.007 | -0.001 | 0.017 | -0.033 | -0.077 | -0.038 | 0.02 | -0.018 | 0.087 | 0.119 | 0.04 | 0.024 | 0.02 |
